The values below come from PubChem BioAssay AID651658 (Broad Institute, 2012).

Hit rate of the full screen: of about 340,000 compounds, about 5,100 (1.5%) were called active. The full list was thinned out, with actives kept by preference. Values without a mark were called inactive.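 The calls were made as follows: active = mean Tm shift, scaled 0 neutral to 100 positive control, at about 1.3% or above, every replicate too (limit read from the data); inconclusive = no clear call, values can overlap the other calls; inactive = the rest.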

Fibroblast growth factor 22 (Homo sapiens), sequence (Q9HCT0 whole entry, looked up): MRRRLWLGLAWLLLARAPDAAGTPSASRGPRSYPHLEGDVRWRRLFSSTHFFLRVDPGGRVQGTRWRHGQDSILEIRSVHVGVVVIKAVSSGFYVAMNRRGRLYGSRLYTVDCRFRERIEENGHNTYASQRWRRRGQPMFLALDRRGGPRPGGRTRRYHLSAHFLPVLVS

The experiment concerns the target Fibroblast growth factor 22 (Homo sapiens) (UniProt Q9HCT0). The experiment is described as follows: FGF22 ligand-induced thermal stabilization – biophysical, thermal shift, single point, FGF22 synaptogenesis inhibitor project, primary screen (AID 651658). Particulars: recombinant FGF22 thermal shift, SYPRO orange fluorescence; at 9.99 µM; hits give high values; percent of sucrose octasulfate shift, DMSO zero.
For the compound `CC(=O)OC(COc1ccc(F)cc1)Cn1cnc2ccccc21` (stereo unspecified), the activity (Tm shift, normalised) is 43% (active).
Under `C[C@H]1CCCCO[C@@H](CN(C)Cc2ccccc2)[C@@H](C)CN([C@@H](C)CO)C(=O)c2cc(NC(=O)Cc3ccccc3)ccc2O1` stands -0.273%.
Under `CN(C)C(=O)c1cccc(-c2ccccc2[C@@H]2[C@@H](CO)N(C(=O)C3CCCCC3)[C@H]2C#N)c1` stands 0.22%; under `Cc1cccc(S(=O)(=O)N2C[C@@H](O)COC[C@H]3O[C@H](CC(=O)N4CCN(C)CC4)CC[C@@H]32)c1`, -0.222%; under `CO[C@H]1CC[C@H]2CCN(C)C(=O)C[C@@H](c3ccccc3)CN(C)C(=O)c3cccc(C#N)c3OC[C@@H]1O2`, 0.156%.
Then `COCC(=O)N1CCCCN2[C@H](CO)[C@H](c3ccc(C#Cc4ccc(OC)cc4)cc3)[C@H]2C1`, with 0.2%; and `CCN(CC)CCNC(=O)c1ccc(NS(=O)(=O)c2ccc3c(c2)OCCO3)cc1`, with 42.9% (active); and `Cc1ccccc1S(=O)(=O)N[C@H]1CC[C@@H](CCn2cc(Cc3ccccc3)nn2)O[C@H]1CO`, with -0.039%.
For the compound `COc1cc(NC(=O)c2ccc3c(c2)OCO3)ccc1NC(=O)c1cccs1`, the activity (Tm shift, normalised) is 1.67% (active).
Take `C[C@H](CO)N1C[C@H](C)[C@H](CN(C)C(=O)C2CC2)OCc2ccccc2-c2ccccc2C1=O`: the activity (Tm shift, normalised) is 0.103%.
With `COc1ccc2c3c(n(C)c2c1)[C@@H](CO)N(C(=O)C1CC1)CC31CN(C(=O)C2CCOCC2)C1`, the activity (Tm shift, normalised) was -0.006%.
For the compound `NS(=O)(=O)c1ccc(NC(=O)COC(=O)c2c3c(nc4ccccc24)/C(=C\c2ccc4c(c2)OCO4)CCC3)cc1`, the activity (Tm shift, normalised) was -0.081%.
With `O=C(NCC[C@H]1CC[C@@H](NC(=O)c2cnccn2)[C@H](CO)O1)Nc1ccc(Cl)cc1`, the activity (Tm shift, normalised) was 0.223%.
With `Cc1ccc(S(=O)(=O)Nc2ccc3c(c2)C(=O)N([C@H](C)CO)C[C@@H](C)[C@H](CN(C)S(=O)(=O)c2ccc(C)cc2)OCCCC[C@@H](C)O3)cc1`, the activity (Tm shift, normalised) was 31.1% (active).
Under `CCC(=O)N1C[C@@H](C)[C@H](OC)CN(C)C(=O)c2ccc(NC(=O)c3ccc(F)cc3)cc2OC[C@@H]1C` stands -0.101%; under `Cc1cc(Cl)ccc1OCCCC(=O)NCc1ccccn1`, 43.6% (active).
Under `COc1ccc2c3c([nH]c2c1)[C@H](CO)N(Cc1ccccc1Cl)CC31CN(C(=O)C2CC2)C1` stands 0.006%.
Then `CC(NC(=O)Nc1ccc2c(c1)OCO2)c1ccncc1` (stereo unspecified), with 0.039%; and `CC(C)NC(=O)N[C@H]1CC[C@H](CC(=O)N2CCCCC2)O[C@@H]1CO`, with 0.022%; and `C[C@H](CO)N1C[C@H](C)[C@@H](CN(C)S(=O)(=O)c2cn(C)cn2)Oc2ccc(N(C)C)cc2CC1=O`, with 0.089%.
As for `COc1ccc(NC(=O)N(C)C[C@@H]2Oc3ccc(NS(=O)(=O)c4ccc(Cl)cc4)cc3C(=O)N([C@H](C)CO)C[C@@H]2C)cc1`, the activity (Tm shift, normalised) is 0.119%.
With `CC1CN(C(=S)Nc2ccc(Br)cc2Cl)CC(C)O1` (stereo unspecified), the activity (Tm shift, normalised) was 0.064%.
As for `C[C@@H]1CCCCO[C@@H](CN(C)Cc2ccncc2)[C@H](C)CN([C@H](C)CO)C(=O)c2cc(NC(=O)Cc3ccccc3)ccc2O1`, the activity (Tm shift, normalised) was 25.7% (active).
As to `C[C@@H]1CCCCO[C@H](CN(C)C(=O)NC2CCCCC2)[C@H](C)CN([C@H](C)CO)C(=O)c2cc(NC(=O)c3ccncc3)ccc2O1`, the activity (Tm shift, normalised) is 0.182%.
Turning to `CCc1nc2ccccc2c(C(=O)NCc2ccc(OC)cc2)c1C`, the activity (Tm shift, normalised) was 43.4% (active).
Under `COc1ccc2c3c(n(C)c2c1)[C@@H](CO)N(C(=O)Nc1ccc(F)cc1)CC31CCN(C(=O)c2cccnc2)CC1` stands -0.306%; under `CN1c2ccc(C3=CCCCC3)cc2[C@@H]2[C@@H](CCN2S(=O)(=O)c2ccccc2F)[C@H]1CO`, -0.132%.
Turning to `C[C@@H](NC(=O)C[C@H]1C=C[C@H](NC(=O)C2CCOCC2)[C@H](CO)O1)c1ccccc1`, the activity (Tm shift, normalised) is -0.059%.
Turning to `O=[N+]([O-])c1ccc(F)cc1Oc1nc(-c2cccnc2)nc2ccccc12`, the activity (Tm shift, normalised) was 43.2% (active).
For `Cc1c(-c2ccccc2)n[nH]c1C(=O)N=Nc1c(O)[nH]c2ccccc12`, the activity (Tm shift, normalised) is 0.025%.
Take `CC(C)NC(=O)Nc1ccc2c(c1)C(=O)N([C@@H](C)CO)C[C@H](C)[C@@H](CN(C)Cc1ccc(C(=O)O)cc1)OCCCC[C@H](C)O2`: the activity (Tm shift, normalised) is 0.548%.
For `O=C(N[C@@H]1C=C[C@H](CC(=O)N2CCCCC2)O[C@H]1CO)c1cccc(F)c1`, the activity (Tm shift, normalised) is 2.12% (active).
Then `CC(C)NC(=O)N(C)C[C@@H]1OCCCC[C@@H](C)Oc2ccc(NC(=O)NC3CCCCC3)cc2C(=O)N([C@@H](C)CO)C[C@@H]1C`, with -0.284%; and `COc1cc(CN(C)Cc2nc3cc(C(F)(F)F)ccc3c(=O)[nH]2)ccc1OC(F)F`, with -0.382%.
With `CC(C)NC(=O)N[C@@H]1CC[C@@H](CCNS(=O)(=O)Cc2ccccc2)O[C@@H]1CO`, the activity (Tm shift, normalised) is -0.299%.
For `Cc1cc(=O)[nH]c(SCC(=O)Nc2ccc(Br)cc2)n1`, the activity (Tm shift, normalised) was -0.265%.
Under `O=C(Nc1ccc(F)cc1)N1CCCCN2[C@H](CO)[C@H](c3ccc(-c4ccncc4)cc3)[C@@H]2C1` stands -0.055%.
Regarding `C/C=C/c1ccc([C@H]2[C@@H](CO)N3CCCCN(C(=O)c4ccc(F)cc4)C[C@@H]23)cc1`, the activity (Tm shift, normalised) was -0.174%.
Regarding `O=C(COC(=O)CCc1c[nH]c2ccccc12)Nc1cccc(Cl)c1`, the activity (Tm shift, normalised) is 0.175%.
Take `O=C(OCc1cc(Cl)ccc1OC(F)F)c1cccnc1`: the activity (Tm shift, normalised) was 43.6% (active).
Turning to `O=[N+]([O-])c1ccc(NCCCO)c(C(F)(F)F)c1`, the activity (Tm shift, normalised) is 0.215%.
In the case of `CS(=O)(=O)Nc1cccc(C2=NN(S(=O)(=O)c3ccccc3)C(c3cccs3)C2)c1` (stereo unspecified), the activity (Tm shift, normalised) was 0.242%.
`O=C(C[C@H]1C[C@@H]2c3cc(NC(=O)c4ccc5c(c4)OCO5)ccc3O[C@@H]2[C@@H](CO)O1)NCc1cccnc1`: the activity (Tm shift, normalised) is -0.297%.
As for `CC(=O)C12CC(C)=C(C)CC1CC1C3CCC4=CC(=O)CCC4(C)C3CCC12C` (stereo unspecified), the activity (Tm shift, normalised) was -0.095%.
In the case of `COc1ccc2c3c(n(C)c2c1)[C@H](CO)N(C)CC31CCN(C(=O)Nc2cccc(F)c2)CC1`, the activity (Tm shift, normalised) is 0.13%.
Then `CCn1c(SCC(=O)Nc2nccs2)nnc1-c1ccco1`, with 43.5% (active); and `Cc1ccc(S(=O)(=O)Nc2nc(C)cc(-n3nc(C)cc3C)n2)cc1`, with 0.134%; and `CCCCCOc1ccc(CSC2=NCCN2)cc1[N+](=O)[O-]`, with 43.9% (active).
Then `N#Cc1cc([N+](=O)[O-])ccc1NC(=O)COC(=O)c1cnccn1`, with -0.067%; and `Cc1ccc(C)n1NC(=O)c1ccc([N+](=O)[O-])cc1`, with 0.235%; and `Cc1ccc(NC(=O)CSc2nnc(CNC(=O)c3ccccc3F)o2)cc1Cl`, with 0.074%.
Turning to `COc1ccc(-c2ccccc2[C@H]2[C@@H](CO)N(C(=O)C3CCC3)[C@H]2C#N)cc1`, the activity (Tm shift, normalised) was -0.131%.
Regarding `O=S(=O)(c1ccccc1)c1nc(-c2ccccc2F)oc1NCc1cccnc1`, the activity (Tm shift, normalised) is 44.2% (active).
Under `O=C(C[C@H]1C=C[C@H](NC(=O)CC2CC2)[C@H](CO)O1)NCc1ccc(Cl)cc1` stands -0.113%.
Turning to `CN(C)CC(=O)N1[C@H](CO)[C@@H](c2ccc(-c3cccc(C(=O)N(C)C)c3)cc2)[C@@H]1C#N`, the activity (Tm shift, normalised) was 0.074%.
Consider `C[C@H](CO)N1C[C@H](C)[C@@H](CN(C)Cc2cccnc2)Oc2cc(C#CC3CC3)ccc2S1(=O)=O`, for which the activity (Tm shift, normalised) was -0.495%.
Take `O=C(C[C@@H]1CC[C@@H](NC(=O)c2ccc3c(c2)OCO3)[C@H](CO)O1)NCc1ccc(F)cc1`: the activity (Tm shift, normalised) is -0.125%.
In the case of `O=C(CN1C(=O)S/C(=C\c2ccccc2F)C1=O)NCCCn1ccnc1`, the activity (Tm shift, normalised) is -0.15%.
As for `CCC(=O)N(C)C[C@H]1Oc2ncc(C#CC(C)C)cc2C(=O)N([C@@H](C)CO)C[C@H]1C`, the activity (Tm shift, normalised) is 0.017%.
In the case of `O=C(CNC(=O)c1cccnc1)N/N=C/c1cc(Br)c(O)c(Br)c1`, the activity (Tm shift, normalised) is 0.674%.
For the compound `C[C@@H]1CCCCO[C@@H](CN(C)Cc2ccncc2)[C@@H](C)CN([C@@H](C)CO)C(=O)c2cc(NC(=O)Nc3ccc(F)cc3)ccc2O1`, the activity (Tm shift, normalised) is -0.232%.
Under `C[C@H](CO)N1C[C@H](C)[C@H](CN(C)Cc2ccccc2)OCCCC[C@H](C)Oc2ccc(NC(=O)CCC(F)(F)F)cc2C1=O` stands -0.091%; under `CCS(=O)(=O)NCC[C@H]1CC[C@@H](NC(=O)Nc2cc(Cl)cc(Cl)c2)[C@@H](CO)O1`, 0.003%.
With `CC(C)NC(=O)N(C)C[C@@H]1Oc2c(NC(=O)c3nc4ccccc4s3)cccc2C(=O)N([C@H](C)CO)C[C@H]1C`, the activity (Tm shift, normalised) was 29.2% (active).
Turning to `C[C@H](CO)N1C[C@H](C)[C@@H](CN(C)CC2CC2)Oc2ccc(NC(=O)CCCN(C)C)cc2CC1=O`, the activity (Tm shift, normalised) is -0.128%.
Then `CN(C)C(=O)C[C@@H]1CC[C@H]2[C@@H](COC[C@H](O)CN2S(=O)(=O)c2ccccc2)O1`, with -0.015%.
On to `COc1ccc(CNC(=O)C2CCCC2)cc1`, for which the activity (Tm shift, normalised) was -0.099%.
For `CCCNC(=O)Nc1ccc2c(c1)C(=O)N(C)[C@H]1CC[C@H](CC(=O)NCC3CCCCC3)O[C@@H]1CO2`, the activity (Tm shift, normalised) is -0.32%.
`Cc1cnc(C(=O)OCC(=O)NCCCc2ccccc2)cn1`: the activity (Tm shift, normalised) was 0.133%.
Turning to `COc1ccccc1C1CCN(c2ccc([N+](=O)[O-])cn2)CC1`, the activity (Tm shift, normalised) was 0.136%.
Consider `O=C(CSc1ccccc1F)NC1CCS(=O)(=O)C1` (stereo unspecified), for which the activity (Tm shift, normalised) is 43% (active).
